Our source for the Potency values is PubChem BioAssay (NCATS).

Structures are written as SMILES. Records with an inconclusive call do not appear. Calls of active or inactive are those of the source. Calls follow the shape of the dose curve; as a rule, active = well fitted cell-killing curve with a large enough effect; inconclusive = small, poorly fitted or top-dose-only effect, or effect the other way; inactive = no such curve, though single readings can be large or run the other way.
Potency is read from the fitted curve at half-maximal effect.

One test in a line: Quantitative High-Throughput drug screen in 47 multiple myeloma cell lines against the NCATS MIPE library collection: UTMC2_PLB cell viability assay (AID 1919868). Also: nearly all actives have a fitted effect of over 55% in size. The settings on record: CellTiter-Glo ATP luminescence, 48 h; viability (% of DMSO control): at 45.8 µM (top of the series) unless noted. An outline of the steps:
(§1)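 MIPE 4.0 approved/investigational drugs; 500 cells/well; 48 h 37 °C humidified 5% CO2; CTG luminescence readout; DMSO = 100%, media = 0% viability.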
Take `NC1(Cc2ccc(Cl)cc2)CCN(c2ncnc3[nH]ccc23)CC1`: the Potency is 0.264 µM (active).

For the compound `CC(C)[C@H](C(=O)Nc1ccc(C(=O)NO)cc1)c1ccccc1`, the Potency was 0.469 µM (active).

Regarding `C#Cc1cccc(Nc2ncnc3cc(OC)c(OCCCCCCC(=O)NO)cc23)c1`, the Potency is 0.0187 µM (active).

Take `CCC1=C[C@@H]2CN(C1)Cc1c([nH]c3ccccc13)[C@@](C(=O)OC)(c1cc3c(cc1OC)N(C)[C@@H]1[C@@](O)(C(=O)OC)[C@H](OC(C)=O)[C@]4(CC)C=CCN5CC[C@]31[C@@H]54)C2`: the Potency was 0.001 µM (active).

Consider `CN1CCN(Cc2ccc(NC(=O)Nc3ccc(Oc4cc(NC(=O)C5CC5)ncn4)cc3)cc2C(F)(F)F)CC1`, for which the Potency was 0.132 µM (active).

Consider `C=CC(=O)Nc1cc2c(Nc3ccc(F)c(Cl)c3)ncnc2cc1OCCCN1CCOCC1`, for which the Potency is 4.69 µM (active).

As for `O=C(Cc1ccc(-c2ccc(OCCN3CCOCC3)cc2)cn1)NCc1ccccc1`, the Potency is 0.0332 µM (active).

`CC(C)c1ccc(Cn2ccc3c4c(N)nc(NC5CC5)nc4ccc32)cc1`: the Potency is 1.87 µM (active).

For the compound `Cc1ccc(-c2ncn(-c3ccc(Nc4nccc(-c5cccc(N6CCOCC6)c5)n4)cc3)n2)cn1`, the Potency is 0.187 µM (active).

As to `CC[C@@]1(O)C(=O)OCc2c1cc1n(c2=O)Cc2cc3cc(O)ccc3nc2-1`, the Potency is 0.0372 µM (active).

On to `CC(C)c1cnn2c(NCc3ccccc3)cc(N[C@@H](CO)[C@H](O)CO)nc12`, for which the Potency is 0.209 µM (active).

Regarding `C[C@@H](Oc1cc(-c2cnn(C3CCNCC3)c2)cnc1N)c1c(Cl)ccc(F)c1Cl`, the Potency is 2.35 µM (active).

The next test can be described thus: Quantitative High-Throughput drug screen in 47 multiple myeloma cell lines against the NCATS MIPE library collection: PE2_PLB cell viability assay (AID 1919869). Also: nearly all actives have a fitted effect of over 35% in size. The settings on record: PE2_PLB myeloma cells viability, ATP luminescence, 48 h; series mostly up to 45.8 µM. The method, boiled down: as §1
As for `CC=C1NC(=O)[C@H]2CSSCCC=C[C@H](CC(=O)N[C@H](C(C)C)C(=O)N2)OC(=O)[C@H](C(C)C)NC1=O`, the Potency is 0.059 µM (active).

As for `O=C(Nc1nc2cccc(-c3ccc(CN4CCS(=O)(=O)CC4)cc3)n2n1)C1CC1`, the Potency is 16.6 µM (active).

As for `COCCn1c2c([n+](Cc3cnccn3)c1C)C(=O)c1ccccc1C2=O`, the Potency is 0.0187 µM (active).

`CCc1c2c(nc3ccc(O)cc13)-c1cc3c(c(=O)n1C2)COC(=O)[C@]3(O)CC`: the Potency is 0.148 µM (active).

In the case of `CCC[C@H](NC(=O)C(C#N)=Cc1cccc(Br)n1)c1ccccc1`, the Potency is 2.09 µM (active).

With `CC(NCc1ccc2c(c1)nc(NC(=O)c1ccc(-c3cn[nH]c3)s1)n2CC(C)(C)O)C(C)(C)C` (centres undefined), the Potency was 0.296 µM (active).

Turning to `CNC(=O)c1c(F)cccc1Nc1nc(Nc2cc3c(cc2OC)CCN3C(=O)CN(C)C)nc2[nH]ccc12`, the Potency is 2.64 µM (active).

On to `CC(C)CC(=O)Nc1n[nH]c2c1CN(C(=O)C1CCN(C)CC1)C2(C)C`, for which the Potency was 2.09 µM (active).

Consider `COc1cc2c(cc1-c1c(C)noc1C)ncc1[nH]c(=O)n([C@H](C)c3ccccn3)c12`, for which the Potency is 14.8 µM (active).

Regarding `COc1cc(=C2C=c3ccccc3=N2)[nH]c1=Cc1[nH]c(C)cc1C`, the Potency is 1.48 µM (active).

In the case of `Nc1nc(Nc2ccc(S(N)(=O)=O)cc2)nn1C(=O)c1c(F)cccc1F`, the Potency was 3.32 µM (active).

With `NC(=O)c1c(OCc2c(F)cc(Br)cc2F)nsc1NC(=O)NCCCCN1CCCC1`, the Potency is 23.5 µM (active).

With `CCOC(=O)C1=C(C)NC2=C(C(=O)CC(C)(C)C2)C1c1ccc(-c2ccccc2)cc1` (centres undefined), the Potency is 20.9 µM (active).

As for `Nc1cc(C(F)(F)F)c(-c2cc(N3CCOCC3)nc(N3CCOCC3)n2)cn1`, the Potency was 0.935 µM (active).

As to `O=C(Nc1cn[nH]c1-c1nc2ccc(CN3CCOCC3)cc2[nH]1)NC1CC1`, the Potency was 0.935 µM (active).

Turning to `C[C@@]12O[C@@H](C[C@]1(O)CO)n1c3ccccc3c3c4c(c5c6ccccc6n2c5c31)CNC4=O`, the Potency was 0.118 µM (active).

On to `CNC(=O)c1cc(Oc2ccc(NC(=O)Nc3cc(C(C)(C)C)nn3-c3ccc4ncccc4c3)c(F)c2)ccn1`, for which the Potency was 5.26 µM (active).

For `O=C(CCCCCCC(=O)Nc1ccc([C@H]2O[C@@H](CSc3nc(-c4ccccc4)c(-c4ccccc4)o3)C[C@@H](c3ccc(CO)cc3)O2)cc1)NO`, the Potency was 14.8 µM (active).

On to `O=C(NCCCNc1nc(Nc2cccc(NC(=O)N3CCCC3)c2)ncc1I)c1cccs1`, for which the Potency is 1.18 µM (active).

Take `NC1(Cc2ccc(Cl)cc2)CCN(c2ncnc3[nH]ccc23)CC1`: the Potency is 7.43 µM (active).

Regarding `CC(C)[C@H](C(=O)Nc1ccc(C(=O)NO)cc1)c1ccccc1`, the Potency was 1.05 µM (active).

As for `COC(=O)Nc1ccc(-c2nc(N3CCOCC3)c3cnn(C4CCN(Cc5cccnc5)CC4)c3n2)cc1`, the Potency is 0.0469 µM (active).
